Compounds without any hit were thinned out: in the full panel of roughly 83,000, 20% have a hit.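 For each line, cells grew in 96-well plates with the test compound present at a single concentration for 48 hours.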 Unmarked numbers belong to inactive results. The source made the active and inactive calls. How the source made its calls: active means growth percent below 10; inactive means the rest.
Columns and labels:
Assay in all cases: NCI-60 one-dose screen, 48 h (100 = growth as untreated, 0 = no growth, -100 = all killed)
Conditions in all cases: 10 µM unless noted
NCI-H23 lung = tested on: NCI-H23 lung
NCI-H226 lung = tested on: NCI-H226 lung
NCI-H322M lung = tested on: NCI-H322M lung
HOP-62 NSCLC = tested on: HOP-62 NSCLC
NCI-H460 lung = tested on: NCI-H460 lung
NCI-H522 lung = tested on: NCI-H522 lung
A549/ATCC NSCLC = tested on: A549/ATCC NSCLC
786-0 renal = tested on: 786-0 renal
DU-145 prostate = tested on: DU-145 prostate
MALME-3M melanoma = tested on: MALME-3M melanoma
MDA-MB-231 breast = tested on: MDA-MB-231 breast
RXF 393 renal = tested on: RXF 393 renal
SF-268 CNS = tested on: SF-268 CNS
SF-295 CNS = tested on: SF-295 CNS
SF-539 CNS = tested on: SF-539 CNS
UACC-257 melanoma = tested on: UACC-257 melanoma
M14 melanoma = tested on: M14 melanoma
HCT-15 colon = tested on: HCT-15 colon
COLO 205 colon = tested on: COLO 205 colon
K-562 leukemia = tested on: K-562 leukemia

| Structure (SMILES) | growth (NCI-H23 lung) | growth (NCI-H226 lung) | growth (NCI-H322M lung) | growth (HOP-62 NSCLC) | growth (NCI-H460 lung) | growth (NCI-H522 lung) | growth (A549/ATCC NSCLC) | growth (786-0 renal) | growth (DU-145 prostate) | growth (MALME-3M melanoma) | growth (MDA-MB-231 breast) | growth (RXF 393 renal) | growth (SF-268 CNS) | growth (SF-295 CNS) | growth (SF-539 CNS) | growth (UACC-257 melanoma) | growth (M14 melanoma) | growth (HCT-15 colon) | growth (COLO 205 colon) | growth (K-562 leukemia) |
| --- | --- | --- | --- | --- | --- | --- | --- | --- | --- | --- | --- | --- | --- | --- | --- | --- | --- | --- | --- | --- |
| COc1cc(C2NC(c3ccc(Cl)cc3)C(C)/C(=N/NC(N)=S)C2C)cc(OC)c1OC (centres undefined) | 92.6% | 85.9% | 97.7% | 99% | 100% | 65.6% | 94.9% | 91.1% | 117% | 73% | 101% | 85.9% | 101% | 117% | 88.8% | 103% | 92.7% | 81.9% |  |  |
| O=C(CCc1nnc2sc(-c3ccc(Cl)cc3Cl)nn12)c1nc2ccccc2[nH]1 | -35.1% (active) | -78.4% (active) | -54.7% (active) | -56.9% (active) | -57.8% (active) | -74.7% (active) | -46.1% (active) | -94.7% (active) |  | -26.5% (active) | -54.2% (active) | -92.9% (active) | 15.2% | -37.4% (active) | -19% (active) | -69.9% (active) | -47.5% (active) | -31.8% (active) |  |  |
| O=NC1CC=CCC1c1ccccc1 (centres undefined) | 106% | 105% | 118% | 98.7% | 112% | 109% |  | 106% | 124% | 114% | 101% | 116% | 104% | 122% | 98.5% | 105% | 105% | 104% | 117% | 105% |
| NC(N)=NN=c1c(=O)c2ccccc2c1=O | 58% | 94.6% | 102% | 32.3% | 0.312% (active) | 80.8% | 95.1% | 108% | -97.4% (active) | -96.4% (active) | 90.8% |  | 50.6% | 66% | 112% | 106% | -90.8% (active) | 43.4% |  |  |
| COc1ccc(-c2c3c(nn2-c2ccc(N)cc2)CCc2cnoc2-3)cc1OC | 93.4% | 95.8% | 103% | 104% | 101% | 70.4% | 85.2% | 84.9% |  | 106% | 88.5% | 93% | 90.8% | 85.4% | 94.5% | 112% | 97.8% | 85.6% |  |  |
| CSc1nc2c(c(=O)n1C)C(c1ccccc1)C1=C(N2)/C(=C/c2ccccc2)CCC1 (centres undefined) | 54.8% | 74.1% | 86% | 94.3% | 54.3% | 24.5% | 86.2% | 54.6% | 72.2% | 70.4% | 53.5% | 36.9% | 62.6% | 7.45% (active) | 63.4% | 52.2% | 65.9% | 58.9% |  |  |
| O=c1[nH]c(Cl)nc2c1cnn2-c1ccccc1 | 81.3% | 92.5% | 112% | 91.3% | 95.3% | 97.1% | 113% |  | 104% | 104% | 92.3% | 111% | 93% | 85.2% | 77.2% | 106% | 84.9% | 94.7% | 107% | 43% |
| Cc1nn(-c2ccc(Cl)cc2)c2nc3c(nc12)c(=O)oc1ccccc13 | 100% | 128% | 116% | 107% | 109% | 101% | 95.4% | 98.1% | 118% | 108% | 110% | 136% | 104% | 92.7% |  | 104% | 107% | 103% |  |  |
| COc1ccc2c(c1)nc(N)c1c3cc(OC)c(OC)cc3cn21 | 56.1% | 78.2% | 84.6% | 76.9% | 20.5% | -8.03% (active) | 43.8% | 43.1% |  | 71.3% | 83.8% | 46.3% | 55.1% | 31% | 78.6% | 94.8% | 31.6% | 30.4% |  |  |
| N#CCCCCCn1c2ccccc2c2c3c(c4c5ccccc5[nH]c4c21)C(=O)N(O)C3=O | -5.54% (active) | 43.3% | 19.9% | 18.4% | -7.73% (active) | -53.9% (active) | 25% |  | 18.5% | -34.6% (active) | 16.1% | -30.7% (active) | 11.3% | -17.2% (active) | -95.4% (active) | 20.5% | 11.9% | 15.9% | 26.7% | 6.27% (active) |
| COc1ccc(C(=O)C(C)Br)cc1OC (centres undefined) | 90.7% | 96.1% | 99% | 106% | 103% | -10.4% (active) |  | 95.5% | 107% | 97.2% | 90% | 102% | 90.9% | 102% | 92.9% | 80.1% | 97.5% | 46.4% | 23.3% | 59.2% |
| CC(C)[C@]12O[C@H]1[C@@H]1O[C@]13[C@]1(O[C@H]1C[C@H]1C4=C(CC[C@@]13C)C(=O)OC4)[C@@H]2OC(=O)CN(C)C | -19.4% (active) | 10.6% | -7.07% (active) | 19.2% | 0.675% (active) | -41.8% (active) | 18.4% | 12.9% | 3.28% (active) | -45.2% (active) | 27.8% | -61.9% (active) | -10.2% (active) | -27.6% (active) | -23% (active) | -2.52% (active) | -74.2% (active) | 9.18% (active) |  |  |
| COc1cc2cn3c4ccc(O)cc4nc(N)c3c2cc1OC | 0.98% (active) | 25.7% | 28.7% | 11.9% | 1.19% (active) | -39.4% (active) | 18.4% | 6.11% (active) |  | 31.2% | 61.6% | 9.93% (active) | 20.8% | 9.44% (active) | -18.3% (active) | 6.97% (active) | -9.75% (active) | 31.4% |  |  |
| CCC(C)CC(CC)NCCN1CCN(C(CC)CC(C)CC)C1=S (centres undefined) | 42.5% | 47% | 78.8% | 29.1% | 9.44% (active) | -12% (active) | 50.2% | 56.5% | 29.5% | -33.8% (active) | -12.4% (active) |  | 61.8% | 56.1% | 69.2% | 39.5% | -47.3% (active) | 22.5% |  |  |
| NC(N)=NC(N)=NCCCc1ccccc1 | 50.2% [100 µM] | 63.4% [100 µM] | 84.6% [100 µM] | 65.1% [100 µM] | 81.6% [100 µM] | 47.2% [100 µM] | 62.3% [100 µM] | 56.2% [100 µM] |  | 63.9% [100 µM] | 69% [100 µM] | 72.4% [100 µM] | 59.5% [100 µM] | 49.4% [100 µM] | 66.5% [100 µM] | 62.8% [100 µM] | 76.6% [100 µM] | 80.3% [100 µM] |  |  |
| CCN(CC)c1ccc(CN(CC(=O)c2ccc(Cl)c(Cl)c2)Cc2ccccc2)cc1 | 97.6% | 90.9% | 110% | 96.9% | 101% | 106% | 107% |  | 104% | 108% | 99.9% | 89.9% | 102% | 107% | 108% | 112% | 103% | 99.8% | 104% | 103% |
| Cc1cc2cn3c4cccnc4[nH]c(=O)c3c2cc1C | 55.7% | 90.3% | 91.8% | 46.8% | 4.12% (active) | -75% (active) | 10.2% | -14.5% (active) |  | 80.1% | 40.5% | 70.6% | 73.4% | 34.4% | 76.7% | 85.8% | 36.4% | -37.7% (active) |  |  |
| O=C1c2nsnc2C(=O)c2c(F)c(F)c(F)c(F)c21 | -22.5% (active) | -38.2% (active) | 26.9% | -86% (active) | -51.8% (active) | -67.2% (active) | -27.9% (active) | -97.1% (active) |  | -45.9% (active) | -68.2% (active) | -96.4% (active) | -15.6% (active) | -37% (active) | -74.1% (active) | -97.3% (active) | -90.8% (active) | -59.1% (active) |  |  |

— PubChem BioAssay (NCI)
